This test has as its target furin, P09958. Nature of the test: furin cleavage Z-score vs untreated control; higher = more cleavage, active = 3.5 or more, inactive = 1 or less, 8 variable residues between constant flanks. In short, it runs like this:
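Purified furin cleaved 8-mer peptides that were fused to a cDNA oligonucleotide and held on magnetic beads by their N-terminus. Each 0.01 ml reaction used a 1:10 enzyme:substrate ratio in 50 mM HEPES pH 7.5 with CaCl2 and NaCl and ran 7.5, 15 or 30 min. Released DNA was adapter-tagged by PCR and sequenced, and read counts gave abundance. The cleavage Z-score came from log counts against furin-free reactions, lowess-adjusted and scaled by median absolute deviation.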

The list shows a part of the results. The true hit rate is not given.

Sequence of furin, P09958 (P09958 whole entry, the tested form may be a part): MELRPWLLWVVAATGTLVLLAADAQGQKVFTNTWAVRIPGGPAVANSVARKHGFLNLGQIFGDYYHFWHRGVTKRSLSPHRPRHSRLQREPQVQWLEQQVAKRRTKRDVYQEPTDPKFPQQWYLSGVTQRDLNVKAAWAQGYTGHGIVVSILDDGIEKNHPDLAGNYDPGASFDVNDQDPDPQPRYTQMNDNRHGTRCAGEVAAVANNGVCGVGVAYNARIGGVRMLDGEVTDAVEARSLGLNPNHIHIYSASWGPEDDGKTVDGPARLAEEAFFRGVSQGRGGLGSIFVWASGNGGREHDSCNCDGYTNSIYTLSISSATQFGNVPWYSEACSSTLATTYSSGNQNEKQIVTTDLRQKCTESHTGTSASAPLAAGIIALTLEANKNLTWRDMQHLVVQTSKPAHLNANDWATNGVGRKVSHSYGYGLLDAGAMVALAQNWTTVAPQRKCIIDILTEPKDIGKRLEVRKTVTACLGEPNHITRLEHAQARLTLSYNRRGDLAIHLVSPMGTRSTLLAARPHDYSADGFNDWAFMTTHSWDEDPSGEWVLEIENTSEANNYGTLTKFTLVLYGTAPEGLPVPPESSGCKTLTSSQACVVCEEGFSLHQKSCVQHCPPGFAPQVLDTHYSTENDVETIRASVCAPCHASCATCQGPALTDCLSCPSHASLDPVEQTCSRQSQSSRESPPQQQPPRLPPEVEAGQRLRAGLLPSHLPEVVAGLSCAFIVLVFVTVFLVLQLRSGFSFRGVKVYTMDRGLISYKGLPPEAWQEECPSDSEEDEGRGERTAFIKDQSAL

In the case of CASTPCSDHLAGNASASA [HC2531], the “furin cleavage Z-score” value is, setting by setting: (7.5 min) 0.0703 (inactive); (15 min) 0.929 (inactive); (30 min) -0.421 (inactive).

For the sequence CARPARYRRGAGNASASA [FS-861], the “furin cleavage Z-score” value was 11.5 (active) (7.5 min), 11.1 (active) (15 min) and 8.69 (active) (30 min).

As to CAKPARYRRGAGNASASA [FS-813], the “furin cleavage Z-score” value is, setting by setting: (7.5 min) 12.3 (active); (15 min) 12.4 (active); (30 min) 9.69 (active).

As to CARPARDEGGAGNASASA [FS-2050], the “furin cleavage Z-score” value (7.5 min) is -0.0204 (inactive), the “furin cleavage Z-score” value (15 min) is -1.47 (inactive) and the “furin cleavage Z-score” value (30 min) was -0.304 (inactive).

Consider CAERGFFYTPAGNASASA [EK9], for which the “furin cleavage Z-score” value is -0.00549 (inactive) (7.5 min), -1.03 (inactive) (15 min) and -0.153 (inactive) (30 min).

CAVVCCSMSFAGNASASA [HC2087]: the “furin cleavage Z-score” value is, setting by setting: (7.5 min) -0.658 (inactive); (15 min) 0.464 (inactive); (30 min) -0.984 (inactive).

As for CAEKVTSTWVAGNASASA [HC2174], the “furin cleavage Z-score” value is, setting by setting: (7.5 min) -0.438 (inactive); (15 min) 1.1; (30 min) -0.0879 (inactive).

In the case of CACCRRKRRNAGNASASA [FS-1188], the “furin cleavage Z-score” value runs as follows: (7.5 min) 10.9 (active); (15 min) 10.1 (active); (30 min) 9.12 (active).

For the sequence CAEGQRKRRNAGNASASA [FS-19], the “furin cleavage Z-score” value is, setting by setting: (7.5 min) 11.4 (active); (15 min) 10.7 (active); (30 min) 8.22 (active).

With CAGCTTPCSGAGNASASA [HC1956], the “furin cleavage Z-score” value runs as follows: (7.5 min) -0.873 (inactive); (15 min) -0.658 (inactive); (30 min) -0.0577 (inactive).

In the case of CAGGAARALAAGNASASA [HC233], the “furin cleavage Z-score” value by setting is: (7.5 min) 0.841 (inactive); (15 min) -0.114 (inactive); (30 min) -0.813 (inactive).

With CAWTPCSGSWAGNASASA [HC1828], the “furin cleavage Z-score” value was -0.899 (inactive) (7.5 min), -0.739 (inactive) (15 min) and -0.599 (inactive) (30 min).

Regarding CAEVVTSEWVAGNASASA [HC2212], the “furin cleavage Z-score” value (7.5 min) is 0.969 (inactive), the “furin cleavage Z-score” value (15 min) was -0.725 (inactive) and the “furin cleavage Z-score” value (30 min) is -0.598 (inactive).

As for CATTPCSISWAGNASASA [HC1884], the “furin cleavage Z-score” value by setting is: (7.5 min) 1.02; (15 min) 2.64; (30 min) 0.615 (inactive).

On to CARSIRSSQNAGNASASA [FS-2806], for which the “furin cleavage Z-score” value is 3.82 (active) (7.5 min), 4.88 (active) (15 min) and 5.06 (active) (30 min).

Regarding CARSIRSTGSAGNASASA [FS-1971], the “furin cleavage Z-score” value was 8.51 (active) (7.5 min), 7.83 (active) (15 min) and 8.71 (active) (30 min).

In the case of CARSDRSVPSAGNASASA [FS-2236], the “furin cleavage Z-score” value (7.5 min) is -0.464 (inactive), the “furin cleavage Z-score” value (15 min) is -1.02 (inactive) and the “furin cleavage Z-score” value (30 min) was -0.799 (inactive).

On to CARSIRSVAIAGNASASA [FS-3081], for which the “furin cleavage Z-score” value is -0.459 (inactive) (7.5 min), 0.367 (inactive) (15 min) and 2.74 (30 min).

Consider CAGEVPSTEDAGNASASA [HC1096], for which the “furin cleavage Z-score” value runs as follows: (7.5 min) -0.773 (inactive); (15 min) -0.136 (inactive); (30 min) 0.506 (inactive).

Regarding CAPTPCSAHLAGNASASA [HC2479], the “furin cleavage Z-score” value by setting is: (7.5 min) -0.112 (inactive); (15 min) 0.764 (inactive); (30 min) 1.86.

On to CAFAPTLWARAGNASASA [HC1578], for which the “furin cleavage Z-score” value was 0.686 (inactive) (7.5 min), -1.55 (inactive) (15 min) and 0.247 (inactive) (30 min).

Turning to CAHSSRPVRDAGNASASA [FS-1594], the “furin cleavage Z-score” value is 6.49 (active) (7.5 min), 7.91 (active) (15 min) and 7.38 (active) (30 min).

For the sequence CAHSKRRVRDAGNASASA [FS-663], the “furin cleavage Z-score” value by setting is: (7.5 min) 13.2 (active); (15 min) 12.9 (active); (30 min) 9.58 (active).

For the origin of these results see the supplement of paper PMC3545927.
